Of roughly 8,800 targets only a part is listed; those with a hit were picked by preference. About 0.5% of all pairs of compound and target were hits.

Among the data in the supplement of paper PMC10849652 are log2 fold change values, retold here.

Sequence of UniProt Q5BKX5 (Q5BKX5 whole entry, looked up): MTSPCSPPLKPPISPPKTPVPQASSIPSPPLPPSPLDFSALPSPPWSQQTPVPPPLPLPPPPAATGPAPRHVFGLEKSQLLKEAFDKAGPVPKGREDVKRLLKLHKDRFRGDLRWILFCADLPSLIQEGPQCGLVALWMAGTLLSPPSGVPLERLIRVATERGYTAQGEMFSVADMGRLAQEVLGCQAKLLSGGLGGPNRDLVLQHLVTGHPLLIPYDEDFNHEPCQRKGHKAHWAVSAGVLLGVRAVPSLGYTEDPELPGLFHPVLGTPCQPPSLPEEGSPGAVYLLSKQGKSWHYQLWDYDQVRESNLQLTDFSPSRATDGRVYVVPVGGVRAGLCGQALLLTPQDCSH
Sequence of UniProt Q8IWY9 (Q8IWY9 whole entry, looked up): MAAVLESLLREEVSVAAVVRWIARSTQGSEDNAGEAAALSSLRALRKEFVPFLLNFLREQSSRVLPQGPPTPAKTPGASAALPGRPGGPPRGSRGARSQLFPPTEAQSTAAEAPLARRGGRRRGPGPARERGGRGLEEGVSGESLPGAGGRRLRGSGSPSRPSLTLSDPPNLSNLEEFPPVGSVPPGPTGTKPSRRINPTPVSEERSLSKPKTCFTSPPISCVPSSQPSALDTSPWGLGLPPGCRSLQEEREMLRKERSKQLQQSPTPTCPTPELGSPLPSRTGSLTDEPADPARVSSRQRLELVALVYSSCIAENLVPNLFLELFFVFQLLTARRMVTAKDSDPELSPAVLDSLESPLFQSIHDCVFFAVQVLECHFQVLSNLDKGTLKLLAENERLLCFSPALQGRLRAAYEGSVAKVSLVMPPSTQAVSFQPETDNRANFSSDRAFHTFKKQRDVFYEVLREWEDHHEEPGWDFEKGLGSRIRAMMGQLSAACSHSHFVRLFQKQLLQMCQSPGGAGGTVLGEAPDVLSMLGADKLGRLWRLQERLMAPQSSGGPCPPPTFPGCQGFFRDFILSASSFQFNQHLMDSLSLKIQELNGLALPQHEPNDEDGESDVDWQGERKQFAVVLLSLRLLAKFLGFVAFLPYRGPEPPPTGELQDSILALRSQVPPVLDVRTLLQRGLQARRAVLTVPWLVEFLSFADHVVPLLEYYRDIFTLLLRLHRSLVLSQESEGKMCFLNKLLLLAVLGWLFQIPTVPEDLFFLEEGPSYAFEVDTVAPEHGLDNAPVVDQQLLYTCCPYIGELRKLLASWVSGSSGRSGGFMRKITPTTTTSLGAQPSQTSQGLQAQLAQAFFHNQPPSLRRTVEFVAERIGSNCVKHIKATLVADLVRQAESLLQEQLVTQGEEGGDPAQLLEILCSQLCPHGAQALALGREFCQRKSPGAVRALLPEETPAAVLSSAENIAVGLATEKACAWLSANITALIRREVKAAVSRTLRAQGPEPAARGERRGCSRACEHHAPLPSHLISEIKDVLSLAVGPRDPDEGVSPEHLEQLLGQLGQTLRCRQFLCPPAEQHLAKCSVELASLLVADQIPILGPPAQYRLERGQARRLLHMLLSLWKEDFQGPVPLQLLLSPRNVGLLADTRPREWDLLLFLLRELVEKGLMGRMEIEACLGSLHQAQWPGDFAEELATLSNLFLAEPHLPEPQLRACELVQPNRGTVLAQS
Sequence of UniProt Q5VT25 (Q5VT25 whole entry, looked up): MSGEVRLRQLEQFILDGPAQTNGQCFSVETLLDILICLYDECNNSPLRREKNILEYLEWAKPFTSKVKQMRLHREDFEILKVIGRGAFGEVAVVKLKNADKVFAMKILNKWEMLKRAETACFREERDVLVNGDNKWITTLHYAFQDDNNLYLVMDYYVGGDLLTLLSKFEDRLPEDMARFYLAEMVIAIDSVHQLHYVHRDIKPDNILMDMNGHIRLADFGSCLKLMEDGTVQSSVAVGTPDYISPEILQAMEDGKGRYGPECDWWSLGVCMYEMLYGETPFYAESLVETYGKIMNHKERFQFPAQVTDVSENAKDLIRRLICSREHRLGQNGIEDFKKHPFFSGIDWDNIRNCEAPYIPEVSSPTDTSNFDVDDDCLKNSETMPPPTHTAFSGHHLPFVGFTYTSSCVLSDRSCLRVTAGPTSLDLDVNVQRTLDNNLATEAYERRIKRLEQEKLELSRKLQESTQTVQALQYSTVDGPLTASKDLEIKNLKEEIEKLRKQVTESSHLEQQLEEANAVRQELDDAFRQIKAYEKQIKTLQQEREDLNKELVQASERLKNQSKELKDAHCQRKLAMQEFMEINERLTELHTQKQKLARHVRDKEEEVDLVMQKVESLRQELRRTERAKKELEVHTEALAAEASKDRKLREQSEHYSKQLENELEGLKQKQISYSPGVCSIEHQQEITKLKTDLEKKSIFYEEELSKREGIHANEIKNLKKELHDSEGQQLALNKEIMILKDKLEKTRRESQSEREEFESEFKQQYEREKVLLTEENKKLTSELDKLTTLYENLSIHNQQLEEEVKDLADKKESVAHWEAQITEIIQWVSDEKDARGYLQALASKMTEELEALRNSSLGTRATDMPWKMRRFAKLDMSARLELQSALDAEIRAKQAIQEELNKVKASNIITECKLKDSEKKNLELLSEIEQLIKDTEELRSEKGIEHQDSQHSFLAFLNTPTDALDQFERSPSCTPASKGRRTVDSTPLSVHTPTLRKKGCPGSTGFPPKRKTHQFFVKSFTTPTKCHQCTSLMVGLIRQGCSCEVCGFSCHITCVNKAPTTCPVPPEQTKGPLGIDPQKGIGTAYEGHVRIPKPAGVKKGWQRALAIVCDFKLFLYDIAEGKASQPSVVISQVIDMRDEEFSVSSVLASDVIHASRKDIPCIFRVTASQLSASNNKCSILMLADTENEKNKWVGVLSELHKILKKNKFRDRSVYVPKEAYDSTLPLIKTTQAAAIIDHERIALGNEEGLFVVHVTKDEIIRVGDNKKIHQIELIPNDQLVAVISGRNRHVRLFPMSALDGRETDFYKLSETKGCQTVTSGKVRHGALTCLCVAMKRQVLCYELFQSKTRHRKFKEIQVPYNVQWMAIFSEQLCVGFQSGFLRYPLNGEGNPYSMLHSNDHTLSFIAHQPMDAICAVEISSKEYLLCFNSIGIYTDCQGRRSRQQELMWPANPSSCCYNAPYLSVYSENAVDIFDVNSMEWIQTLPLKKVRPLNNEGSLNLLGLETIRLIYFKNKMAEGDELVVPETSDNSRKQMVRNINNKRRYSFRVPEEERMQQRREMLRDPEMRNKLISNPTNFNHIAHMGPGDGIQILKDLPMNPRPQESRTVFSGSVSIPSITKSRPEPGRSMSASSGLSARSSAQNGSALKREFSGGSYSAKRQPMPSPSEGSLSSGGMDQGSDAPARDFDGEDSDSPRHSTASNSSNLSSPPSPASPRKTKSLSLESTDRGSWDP
Sequence of UniProt Q9ULG6 (Q9ULG6 whole entry, looked up): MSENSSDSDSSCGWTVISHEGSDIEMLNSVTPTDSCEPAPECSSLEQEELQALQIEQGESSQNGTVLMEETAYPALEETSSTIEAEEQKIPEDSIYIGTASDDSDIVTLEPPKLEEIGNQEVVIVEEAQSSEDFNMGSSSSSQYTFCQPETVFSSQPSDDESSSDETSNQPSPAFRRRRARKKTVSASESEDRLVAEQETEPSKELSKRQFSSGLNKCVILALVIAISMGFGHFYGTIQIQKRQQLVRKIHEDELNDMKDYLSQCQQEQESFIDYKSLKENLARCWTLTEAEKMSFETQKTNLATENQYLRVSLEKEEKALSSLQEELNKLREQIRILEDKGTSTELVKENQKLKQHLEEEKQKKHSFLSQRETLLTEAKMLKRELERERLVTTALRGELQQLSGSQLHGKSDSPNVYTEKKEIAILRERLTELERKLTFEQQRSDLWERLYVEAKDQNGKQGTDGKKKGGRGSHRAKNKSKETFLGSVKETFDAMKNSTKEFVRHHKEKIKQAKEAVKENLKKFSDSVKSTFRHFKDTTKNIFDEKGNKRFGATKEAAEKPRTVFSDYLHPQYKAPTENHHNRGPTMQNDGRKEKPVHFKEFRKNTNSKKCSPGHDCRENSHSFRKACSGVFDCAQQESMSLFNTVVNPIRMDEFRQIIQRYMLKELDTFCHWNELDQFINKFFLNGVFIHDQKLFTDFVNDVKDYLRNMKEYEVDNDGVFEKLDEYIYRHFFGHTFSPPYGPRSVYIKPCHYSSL
Sequence of UniProt Q86WA6 (Q86WA6 whole entry, looked up): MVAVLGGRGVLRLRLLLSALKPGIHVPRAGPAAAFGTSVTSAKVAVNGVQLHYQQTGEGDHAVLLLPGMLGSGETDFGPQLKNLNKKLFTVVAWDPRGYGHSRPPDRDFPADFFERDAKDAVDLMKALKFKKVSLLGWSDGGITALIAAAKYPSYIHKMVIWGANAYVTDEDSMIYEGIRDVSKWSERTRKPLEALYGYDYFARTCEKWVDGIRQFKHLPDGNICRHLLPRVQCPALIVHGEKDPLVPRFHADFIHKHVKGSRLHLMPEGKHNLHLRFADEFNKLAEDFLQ
Sequence of UniProt Q92879 (Q92879 whole entry, looked up): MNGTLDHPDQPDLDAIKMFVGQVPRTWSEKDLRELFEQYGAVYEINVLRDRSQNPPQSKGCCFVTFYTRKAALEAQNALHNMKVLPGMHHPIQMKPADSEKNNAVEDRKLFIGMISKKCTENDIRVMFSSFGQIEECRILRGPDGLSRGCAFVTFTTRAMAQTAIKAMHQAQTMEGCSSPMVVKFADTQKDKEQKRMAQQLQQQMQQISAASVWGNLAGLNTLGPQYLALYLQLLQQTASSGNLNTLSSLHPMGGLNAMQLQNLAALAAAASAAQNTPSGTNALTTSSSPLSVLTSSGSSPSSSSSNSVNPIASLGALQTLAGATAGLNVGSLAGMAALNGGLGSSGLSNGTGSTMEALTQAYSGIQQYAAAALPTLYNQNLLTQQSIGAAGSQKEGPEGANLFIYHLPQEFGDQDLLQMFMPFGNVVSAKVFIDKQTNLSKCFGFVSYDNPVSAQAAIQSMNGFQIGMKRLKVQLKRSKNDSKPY
Sequence of UniProt Q8WUX2 (Q8WUX2 whole entry, looked up): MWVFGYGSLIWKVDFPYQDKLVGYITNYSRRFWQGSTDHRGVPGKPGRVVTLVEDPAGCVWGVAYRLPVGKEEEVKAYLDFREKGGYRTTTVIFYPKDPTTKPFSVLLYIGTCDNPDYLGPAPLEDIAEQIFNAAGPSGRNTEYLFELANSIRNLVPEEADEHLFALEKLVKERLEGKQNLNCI

Compound in the assay: Cc1ccc(-n2nc(C(C)(C)C)cc2NC(=O)Nc2ccc(OCCN3CCOCC3)c3ccccc23)cc1 [doramapimod]
As to the kind of experiment: log2 fold change, soluble protein after heating vs DMSO (PISA); higher = thermal stabilisation; K562 lysate, 10 uM; active = over 0.2 and 3.5 SD of the protein, either way, in both replicates (recomputed). The gist of the method:
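Log-two fold change in thermal stability relative to solvent controls is reported from duplicates. For each sample, crude K562 extract from dounce-homogenised pellets in PBS pH 7.4 with 1 mM MgCl2, at 1 mg/mL protein, was treated with 10 μM compound for 30 min. Aliquots heated for 3 min across 48°C-58°C were pooled, brought to 0.5% NP-40 at 4°C and cleared at 21,000xg for 90 min. The supernatant was quantified by TMTpro 16plex LC-MS/MS with channel sums equalised.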
For AURKAIP1 (UniProt Q9NWT8), the log2 fold change was -0.039 (inactive). With CDC42BPA isoform 6 (UniProt Q5VT25) the figure was 0.075 (inactive); with BMS1 (UniProt Q14692), 0.047 (inactive). With ATP9B (UniProt O43861) the figure was 0.136 (inactive); with BUD23 isoform 3 (UniProt O43709), -0.035 (inactive).

As to ATXN2 (UniProt F8WB05), the log2 fold change is -0.12 (inactive). As to ATP11A (UniProt P98196), the log2 fold change is -0.07 (inactive). Then C8orf37 (UniProt Q96NL8), with 0.043 (inactive); and CELF2 isoform 3 (UniProt O95319), with -0.579 (active); and CDS2 (UniProt O95674), with 0.009 (inactive). For the target CAMLG (UniProt P49069), the log2 fold change was -0.005 (inactive). Then CAPNS1 (UniProt P04632), with 0.079 (inactive); and C12orf45 (UniProt Q8N5I9), with -0.023 (inactive); and CDK9 isoform 2 (UniProt P50750), with -0.02 (inactive). Turning to CCPG1 isoform 5 (UniProt Q9ULG6), the log2 fold change is 0.036 (inactive). CELF1 isoform 4 (UniProt Q92879): the log2 fold change is -0.605 (active).

CDC42EP4 (UniProt Q9H3Q1): the log2 fold change is 0.157 (inactive). Then BLOC1S6 (UniProt Q9UL45), with -0.011 (inactive). With CCNB2 (UniProt O95067) the figure was 0.009 (inactive). For CASP3 (UniProt P42574), the log2 fold change is 0.005 (inactive).

As for CHAC2 (UniProt Q8WUX2), the log2 fold change is -0.01 (inactive). With CBX5 (UniProt P45973) the figure was 0.006 (inactive); with ATG7 (UniProt O95352), 0.02 (inactive); with CHAF1A (UniProt Q13111), 0.026 (inactive).

In the case of C9orf72 (UniProt Q96LT7), the log2 fold change is 0.03 (inactive).

Take ATRIP (UniProt Q8WXE1): the log2 fold change was 0.001 (inactive).

For the target CAMK2G isoform 8 (UniProt Q13555), the log2 fold change is -0.049 (inactive). As for CCT6A (UniProt P40227), the log2 fold change is -0.013 (inactive). As to C2CD5 isoform 3 (UniProt Q86YS7), the log2 fold change was 0.035 (inactive). As to CHCHD4 isoform 2 (UniProt Q8N4Q1), the log2 fold change was 0.047 (inactive). Then C19orf54 (UniProt Q5BKX5), with -0.036 (inactive). With BPHL (UniProt Q86WA6) the figure was -0.003 (inactive); with CCNB1 (UniProt P14635), 0.03 (inactive); with CDK11B (UniProt P21127), 0.031 (inactive).

As for C3 (UniProt P01024), the log2 fold change is -0.006 (inactive). As for CASC4 (UniProt Q6P4E1), the log2 fold change was 0.057 (inactive).

For the target BRD2 isoform 2 (UniProt P25440), the log2 fold change is -0.084 (inactive).

As for CDAN1 (UniProt Q8IWY9), the log2 fold change is -0.021 (inactive).

For the target CCDC85B (UniProt Q15834), the log2 fold change was 0.098 (inactive).

Turning to CARS isoform 3 (UniProt P49589), the log2 fold change was 0.014 (inactive).
